# Where “and” joins values, the source holds several entries; their conditions need not be identical. Equal entries are not always repeated. Inconclusive results are not listed. A call without a number means that no potency is given here. A structure can be active in one record and inactive in another. Calls of active or inactive are those of the source. Unless noted, calls follow the shape of the full dose curve.
# Assays:
# [1] = Nuclear factor erythroid 2-related factor 2/antioxidant responsive element (Nrf2/ARE) small molecule agonists: qHTS cell viability counter screen in human keratinocytes (AID 1919968; active = well fitted curve in the direction sought with a large enough effect in the repeat runs; an effect the other way counts as inactive or inconclusive; also: nearly all actives have a fitted effect of over 55% in size; also: potency is read from the fitted curve at half-maximal effect)
# Summary of the method: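 HaCaT ARE reporter line, 1,500 cells/well; 5 h settle, 37 C/5% CO2; cpd in DMSO pinned; 23 h exposure; CellTiter-Fluor, 1 h; fluorescence.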
# [2] = Nuclear factor erythroid 2-related factor 2/antioxidant responsive element (Nrf2/ARE) small molecule agonists: luciferase reporter gene qHTS assay in human keratinocytes (AID 1919969); also: nearly all actives have a fitted effect of over 35% in size; also: potency is read from the fitted curve at half-maximal effect
# [3] = target: Gonadotropin-releasing hormone receptor (Homo sapiens) (UniProt P30968); experiment: Human gonadotropin-releasing hormone receptor (GnRHR) small molecule agonists, calcium flux assay in GnRHR-HEK293 cells (AID 1920063); also: nearly all actives have a fitted effect of over 35% in size
# Gonadotropin-releasing hormone receptor (Homo sapiens), sequence (P30968 whole entry, looked up): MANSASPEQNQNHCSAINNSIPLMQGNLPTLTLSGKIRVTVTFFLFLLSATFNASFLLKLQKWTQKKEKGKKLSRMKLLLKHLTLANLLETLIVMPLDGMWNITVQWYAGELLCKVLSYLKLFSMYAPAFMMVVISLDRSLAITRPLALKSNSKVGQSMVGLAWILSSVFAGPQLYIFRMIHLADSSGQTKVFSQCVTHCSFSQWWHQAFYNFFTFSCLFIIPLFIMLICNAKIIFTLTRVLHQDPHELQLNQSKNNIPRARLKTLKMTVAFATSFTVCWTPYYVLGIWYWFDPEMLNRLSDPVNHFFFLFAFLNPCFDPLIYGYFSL
# Summary of the method: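 GnRHR-HEK293, 1500 cells/well, 18 h 37 C/5% CO2; Ca dye 1 h 37 C; cpd pinned (DMSO), agonist mode; kinetic FL 480/540, 3 min, 1 s reads; 15 conc, n=3.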
# [4] = target: KiSS-1 receptor (Homo sapiens) (UniProt Q969F8); experiment: Human kisspeptin (KISS1R) small molecule agonists, calcium flux assay in KISS1R-HEK293 cells (AID 1920064; active = well fitted curve in the direction sought with a large enough effect in the repeat runs; an effect the other way counts as inactive or inconclusive)
# KiSS-1 receptor (Homo sapiens), sequence (Q969F8 whole entry, looked up): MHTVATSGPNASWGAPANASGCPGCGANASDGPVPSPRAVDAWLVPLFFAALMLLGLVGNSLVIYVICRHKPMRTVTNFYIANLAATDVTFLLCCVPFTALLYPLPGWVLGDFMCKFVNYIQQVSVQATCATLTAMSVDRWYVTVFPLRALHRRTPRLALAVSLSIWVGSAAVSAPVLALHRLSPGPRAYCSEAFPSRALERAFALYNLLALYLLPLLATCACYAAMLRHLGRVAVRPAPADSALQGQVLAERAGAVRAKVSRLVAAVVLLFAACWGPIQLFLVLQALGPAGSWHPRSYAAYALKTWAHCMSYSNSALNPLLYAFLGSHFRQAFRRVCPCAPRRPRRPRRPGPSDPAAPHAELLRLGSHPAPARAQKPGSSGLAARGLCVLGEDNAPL
# Summary of the method: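 Stable human KISS1R HEK293 line; 18 h plating, 37 C/5% CO2; calcium dye 1 h 37 C; compound pin transfer; kinetic fluorescence Ex/Em 480/540, 3 min.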
# [5] = p53 small molecule agonists, cell-based qHTS assay with human liver microsomes: qHTS cell viability counter screen (AID 1963579); also: nearly all actives have a fitted effect of over 45% in size
# Summary of the method: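 Viability of p53RE-bla cells is measured as CellTiter-Glo luminescence following a 16 h, 37 C incubation with compound, liver microsomes from human donors and NADPH.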
# [6] = p53 small molecule agonists, cell-based qHTS assay with rat liver microsomes: qHTS cell viability counter screen (AID 1963580); also: nearly all actives have a fitted effect of over 45% in size; also: potency is read from the fitted curve at half-maximal effect
# Summary of the method: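 In HCT-116 cells carrying a p53 response element-bla reporter, compounds were metabolically activated in situ by rat liver microsomes with NADPH over 16 h. Cell ATP content then served as the cytotoxicity measure.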
# [7] = target: 5-hydroxytryptamine receptor 2A (Homo sapiens) (UniProt P28223); experiment: 5-hydroxytryptamine receptor 2A (HTR2A) small molecule antagonists, cell-based qHTS assay (AID 1963586); also: nearly all actives have a fitted effect of over 45% in size
# 5-hydroxytryptamine receptor 2A (Homo sapiens), sequence (P28223 whole entry, looked up): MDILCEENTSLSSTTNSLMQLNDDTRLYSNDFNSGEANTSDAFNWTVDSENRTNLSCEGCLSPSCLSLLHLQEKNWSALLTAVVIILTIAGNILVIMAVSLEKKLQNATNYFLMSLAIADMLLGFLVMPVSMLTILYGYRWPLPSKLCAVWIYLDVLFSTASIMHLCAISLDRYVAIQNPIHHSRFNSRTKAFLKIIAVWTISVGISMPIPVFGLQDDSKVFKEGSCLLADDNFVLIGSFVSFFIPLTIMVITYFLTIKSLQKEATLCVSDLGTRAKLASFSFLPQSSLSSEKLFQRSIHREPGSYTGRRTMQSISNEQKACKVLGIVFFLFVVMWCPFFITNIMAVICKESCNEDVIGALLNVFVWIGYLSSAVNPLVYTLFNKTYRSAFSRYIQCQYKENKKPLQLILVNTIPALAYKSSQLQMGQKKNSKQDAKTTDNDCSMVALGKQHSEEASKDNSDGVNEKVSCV
# Summary of the method: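 Antagonist-mode intracellular calcium assay: DOI (4 nM) added after 5 min compound pre-incubation at room temperature to dye-loaded HTR2A-CHO cells. Fluorescence followed for 3 min, sampled every second.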
# [8] = target: 5-hydroxytryptamine receptor 2A (Homo sapiens) (UniProt P28223); experiment: 5-hydroxytryptamine receptor 2A (HTR2A) small molecule agonists, cell-based qHTS assay (AID 1963587); also: nearly all actives have a fitted effect of over 30% in size; also: potency is read from the fitted curve at half-maximal effect
# Summary of the method: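 HTR2A-CHO cells, plated 18 h at 37 C/5% CO2, dye-loaded 1 h at 37 C; compounds in DMSO added by pin tool (agonist mode). Intracellular calcium flux read as kinetic fluorescence on FDSS over 2 min at 1 s intervals.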
# [9] = target: Muscarinic acetylcholine receptor M1 (Homo sapiens) (UniProt P11229); experiment: Cholinergic receptor muscarinic 1 (CHRM1) small molecule antagonists, cell-based qHTS assay (AID 1963588); also: nearly all actives have a fitted effect of over 40% in size
# Muscarinic acetylcholine receptor M1 (Homo sapiens), sequence (P11229 whole entry, looked up): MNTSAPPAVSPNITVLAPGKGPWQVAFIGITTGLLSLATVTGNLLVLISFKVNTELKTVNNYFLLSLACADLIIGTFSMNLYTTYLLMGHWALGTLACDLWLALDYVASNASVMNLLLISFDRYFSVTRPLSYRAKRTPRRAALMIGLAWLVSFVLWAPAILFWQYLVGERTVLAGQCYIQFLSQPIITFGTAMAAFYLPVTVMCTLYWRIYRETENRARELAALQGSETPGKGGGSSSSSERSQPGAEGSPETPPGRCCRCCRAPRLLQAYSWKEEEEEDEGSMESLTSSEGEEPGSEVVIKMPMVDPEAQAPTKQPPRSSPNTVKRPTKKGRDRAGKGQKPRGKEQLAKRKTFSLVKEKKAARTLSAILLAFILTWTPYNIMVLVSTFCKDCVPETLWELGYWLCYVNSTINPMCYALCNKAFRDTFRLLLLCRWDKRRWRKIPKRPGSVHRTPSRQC
# Summary of the method: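 CHRM1-CHO calcium-flux assay, antagonist mode. Cells were seeded 18 h, dye-loaded 1 h at 37 C and given compound for 5 min at RT, then acetylcholine was added at 50nM. FDSS fluorescence was read 3 min; 15 concentrations, three runs.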
# [10] = target: Muscarinic acetylcholine receptor M1 (Homo sapiens) (UniProt P11229); experiment: Cholinergic receptor muscarinic 1 (CHRM1) small molecule agonists, cell-based qHTS assay (AID 1963589); also: nearly all actives have a fitted effect of over 35% in size
# Summary of the method: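 Human M1 in stable CHO line; 18 h plating, 1 h dye load 37 C; cpd added (agonist mode); Ca2+ fluorescence kinetic read, 1 s intervals; 15 conc, 3 runs.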
# [11] = cAMP Responsive Elements (CRE) small molecule agonists, cell-based qHTS assay (AID 1963590)
# Summary of the method: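 HEK 293T CRE-bla, 2,000 cells/well, 18 h preincubation 37 C/5% CO2; cpds (DMSO) pinned, 3 h; LiveBLAzer B/G FRET substrate, 2 h RT.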
# [12] = cAMP Responsive Elements (CRE) small molecule antagonists, cell-based qHTS assay (AID 1963591; active = well fitted inhibition curve with a large enough effect in the signal ratio in the repeat runs, not every such curve was filed as active; the % refers to the signal ratio)
# Summary of the method: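 Beta-lactamase reporter read by FRET substrate (LiveBLAzer B/G) after 2 h at room temperature. CRE-bla HEK293T cells had received compound plus 0.25 uM (final) NKH477 for 3 h at 37 °C.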
# [13] = target: Beta-2 adrenergic receptor (Homo sapiens) (UniProt P07550); experiment: Adrenergic beta2 receptor (ADRB2) small molecule antagonists, cell-based qHTS assay (AID 1963592); also: series mostly up to about 92 µM; nearly all actives have a fitted effect of over 50% in size
# Beta-2 adrenergic receptor (Homo sapiens), sequence (P07550 whole entry, looked up): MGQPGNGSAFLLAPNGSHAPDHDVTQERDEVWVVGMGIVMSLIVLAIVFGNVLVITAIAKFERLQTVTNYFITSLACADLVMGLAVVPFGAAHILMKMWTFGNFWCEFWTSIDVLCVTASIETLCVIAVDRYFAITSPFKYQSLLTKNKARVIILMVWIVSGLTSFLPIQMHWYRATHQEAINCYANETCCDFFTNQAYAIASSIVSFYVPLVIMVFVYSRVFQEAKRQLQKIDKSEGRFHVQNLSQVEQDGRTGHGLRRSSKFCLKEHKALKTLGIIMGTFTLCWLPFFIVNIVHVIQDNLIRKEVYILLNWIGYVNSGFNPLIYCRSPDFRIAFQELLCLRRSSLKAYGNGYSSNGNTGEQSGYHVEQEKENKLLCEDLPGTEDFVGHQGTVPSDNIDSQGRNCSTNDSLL
# Summary of the method: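 Cells (CHO, stable ADRB2 overexpression) incubated 18-20hr at 37C; compounds added from DMSO; agonist mix (1nM isoproterenol, 100uM IBMX, 25uM Ro-20-1724) added; 0.5hr RT; d2-cAMP and anti-cAMP-cryptate added; 1hr RT; 665/615 nm read.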
# [14] = target: D(2) dopamine receptor (Homo sapiens) (UniProt P14416); experiment: Dopamine D2 receptor (DRD2) small molecule agonists, cell-based qHTS assay (AID 1963594); also: nearly all actives have a fitted effect of over 35% in size
# D(2) dopamine receptor (Homo sapiens), sequence (P14416 whole entry, looked up): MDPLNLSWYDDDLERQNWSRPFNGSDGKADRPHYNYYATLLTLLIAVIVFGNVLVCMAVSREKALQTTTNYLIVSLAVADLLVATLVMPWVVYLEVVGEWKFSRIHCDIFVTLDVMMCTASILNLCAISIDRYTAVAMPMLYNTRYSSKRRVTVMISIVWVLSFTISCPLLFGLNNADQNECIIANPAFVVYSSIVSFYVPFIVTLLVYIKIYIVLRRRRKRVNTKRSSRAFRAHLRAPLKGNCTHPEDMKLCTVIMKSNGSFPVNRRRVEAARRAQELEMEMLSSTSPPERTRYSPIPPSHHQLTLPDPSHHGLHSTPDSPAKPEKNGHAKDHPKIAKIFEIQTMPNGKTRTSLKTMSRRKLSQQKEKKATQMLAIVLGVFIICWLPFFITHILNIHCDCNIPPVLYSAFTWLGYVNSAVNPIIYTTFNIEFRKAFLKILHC
# Summary of the method: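 HEK293 cells stably expressing DRD2 were cultured 24 h at 37 C, then given Ro20-1724 (0.1 mM final) and compounds for 10 min at room temperature. NKH477 (200nM) was then added for 30 min. cAMP was read by HTRF.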
# [15] = target: D(2) dopamine receptor (Homo sapiens) (UniProt P14416); experiment: Dopamine D2 receptor (DRD2) small molecule antagonists, cell-based qHTS assay (AID 1963595; active = well fitted inhibition curve with a large enough effect in the signal ratio in the repeat runs, with a control signal flat; the % refers to the signal ratio)
# Summary of the method: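 HEK293 cells stably expressing DRD2, preincubated with 0.1 mM Ro20-1724 and compounds 10 min, were stimulated with 200 nM NKH477 plus 12 nM quinpirole for 30 min at room temperature; cAMP measured by HTRF (665/620 nm).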
# [16] = p53 small molecule agonists, cell-based qHTS assay with human liver microsomes (AID 1963577);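 also: p53 response element beta-lactamase reporter cells with liver microsomes plus NADPH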
# Summary of the method: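 HLM-supplemented p53RE-bla reporter assay: 16 h compound exposure at 37 C, microsomes and NADPH each 0.5 mg/mL final, read by fluorescence intensity.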
# [17] = p53 small molecule agonists, cell-based qHTS assay with rat liver microsomes (AID 1963578)
# Summary of the method: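 Quantitative HTS of the Tox21 10K library: p53RE-bla cells, rat liver microsomes plus NADPH at 0.5 mg/mL final each, 16 h at 37 C, beta-lactamase fluorescence detection.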
# [18] = p53 small molecule agonists, cell-based qHTS assay: qHTS cell viability counter screen (AID 1963581); also: nearly all actives have a fitted effect of over 45% in size
# Summary of the method: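 HCT-116 p53RE-bla cells, 4,000/well, plated 5 h before compound pin transfer; 16 h at 37 C; bla substrate 2 h RT; then CellTiter-Glo, 30 min RT, luminescence.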
# [19] = p53 small molecule agonists, cell-based qHTS assay (AID 1963582; active = well fitted activation curve with a large enough effect in the signal ratio in the repeat runs, not every such curve was filed as active; the % refers to the signal ratio)
# Summary of the method: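 Reporter line: p53RE-bla. Pre-incubation 5 h, 37 C, 5% CO2; compound (DMSO, pin tool) 16 h, 37 C; B/G FRET substrate 2 h RT; fluorescence intensity read.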
# [20] = target: Beta-2 adrenergic receptor (Homo sapiens) (UniProt P07550); experiment: Adrenergic beta2 receptor (ADRB2) small molecule agonists, cell-based qHTS assay (AID 1963593);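 also: CHO cells stably overexpressing human ADRB2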
# Summary of the method: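 CHO cells stably over-expressing ADRB2 were plated overnight at 37C, then dosed with compounds plus a stimulation mix containing 100uM IBMX and 25uM Ro-20-1724 for 0.5hr at room temperature. cAMP was measured by HTRF competition, 1hr.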
Compound,Potency [1],Potency [2],Potency [3],Potency [4],Potency [5],Potency [6],Potency [7],Potency [8],Potency [9],Potency [10],Potency [11],Potency [12],Potency [13],Potency [14],Potency [15],Potency [16],Potency [17],Potency [18],Potency [19],Potency [20]
C[N+](C)(C)CC(=O)[O-],inactive,inactive,inactive,inactive,inactive,inactive,inactive,inactive,inactive,inactive,inactive,inactive,inactive,inactive,inactive,,,,,
C=CC1(C)OC(=O)N(c2cc(Cl)cc(Cl)c2)C1=O (stereo not drawn),inactive,68.2 µM (active) and inactive,inactive,inactive,inactive,inactive,inactive,inactive,inactive,inactive,inactive,inactive,inactive,inactive,inactive,inactive,inactive,inactive,inactive,inactive
O=C(O)C(Cl)Cl,inactive,inactive,inactive,inactive,,inactive,inactive,inactive,inactive,inactive,inactive,inactive,inactive,inactive,inactive,,,inactive,,
CNC(=O)O/N=C(\SC)C(=O)N(C)C,inactive,inactive,inactive,inactive,inactive,,inactive,inactive,inactive,inactive,inactive,inactive,inactive,inactive,inactive,,,inactive,,inactive
ClCCN1CCCC1,inactive,inactive,inactive,inactive,inactive,inactive,inactive,inactive,inactive,inactive,inactive,inactive,inactive,inactive,inactive,inactive,inactive,inactive,inactive,inactive
O=P1(NCCCl)OCCCN1CCCl (stereo not drawn),inactive,inactive,inactive,inactive,,inactive,,,,,inactive,inactive,inactive,inactive,inactive,,,inactive,,inactive
CCCCCCCCCCCC(=O)O,inactive,inactive,inactive,inactive,inactive,inactive,inactive,inactive,,inactive,inactive,inactive,inactive,inactive,inactive,,,inactive,,
CCNc1nc(NC(C)C)nc(SC)n1,inactive,inactive,inactive,inactive,inactive,,inactive,inactive,inactive,inactive,,inactive,inactive,inactive,inactive,,,inactive,,
CCNCC,inactive,inactive,inactive,inactive,inactive,inactive,inactive,inactive,,inactive,inactive,inactive,inactive,inactive,inactive,,,inactive,,inactive
Nc1ccc(-c2ccc(N)c(N)c2)cc1N,inactive,inactive and 68.6 µM (active),inactive,inactive,,inactive,inactive,inactive,inactive,inactive,inactive,inactive,inactive,inactive,inactive,,,inactive,,
C[C@]12C=CC3=C4CCC(=O)C=C4CC[C@H]3[C@@H]1CC[C@@H]2O,inactive,27.1 µM (active) and 58 µM (active),inactive,inactive,inactive,inactive,,,,,,,inactive,inactive,inactive,,,inactive,,inactive
NC(=S)Nc1ccccc1,inactive,55.4 µM (active) and inactive,inactive,inactive,,29.4 µM (active) and inactive,inactive,,inactive,inactive,inactive,inactive,inactive,inactive,inactive,,,inactive,,
[CH3][Sn]([CH3])([Cl])[Cl],inactive,55.4 µM (active) and inactive,inactive,inactive,inactive,,inactive,inactive,inactive,,inactive,inactive,inactive,inactive,inactive,,,inactive,,inactive
CC(C)N(C(=O)CCl)c1ccccc1,54.5 µM (active),4.86 µM (active) and 10.9 µM (active),inactive,inactive,inactive,inactive,inactive,inactive,inactive,inactive,,,inactive,inactive,inactive,,,inactive,,inactive
COP(=S)(OC)SCN1C(=O)c2ccccc2C1=O,inactive,61.6 µM (active) and 68.6 µM (active) and inactive,inactive,inactive,inactive,inactive,inactive,inactive,inactive,inactive,inactive,inactive,inactive,inactive,inactive,,,,inactive,inactive
COc1ccc(N)cc1N,inactive,25.1 µM (active) and 33 µM (active),inactive,inactive,inactive,inactive,inactive,22.6 µM (active) and inactive,inactive,inactive,,inactive,,inactive,inactive,,,inactive,,inactive
COc1ccccc1N,inactive,61.1 µM (active) and inactive,inactive,inactive,inactive,inactive,,,,,inactive,inactive,inactive,inactive,inactive,,,inactive,,inactive

# Reference: PubChem BioAssay (Tox21)
